Measured values: the OligoGym collection

Biological target: GPR64
Assay: pooled miR-30 sensor sort-seq; sequence = guide strand
Settings: shRNA
Also: reference of the scale not given here.

Sequence	sensor-assay potency score (higher = more potent)
TTCTATAATCTGACTACTGGGG	-0.476
TAACAATCAACAATGTACCATG	-0.826
ATTATCAGTATCTTCTTCCAGG	-0.212
TTGAAGAGCTGGACACTCCTTG	0.677
TACATGTAGCAACAATAGCAGT	-1.27
TAGTGTTGACATTCGCAGGGGC	0.711
TTGAATACTGGTTTTTCGCTGG	0.838
TAAGCTTAAAGTAACATCTGGA	0.962
TAGTCTACTCTCCTGTTCCTAA	-0.669
TAGTGTATTGTTTAAAACCAAC	-1.45
TAAAGTAACATCATTGAGGCTT	0.0974
TTGGTTTACAGTCTGCTTCTTT	0.449

Biological target: GPRC5B
Assay: as above
Settings: shRNA

Sequence	sensor-assay potency score (higher = more potent)
TTGAGCACGACGGCCATCTCAG	-1.15
TTGAACTTGCCGCACAGAGTGA	-0.846
TTGGGAAATCCTGCTGTTCGGA	-0.702
TACCATGTCGTAGATGAGGGCC	-0.116
TACACGTTGCTTCTAAACGGAG	-1.35
TTGTTCTCCATATAGGCCCGCG	-1.02
ATACACGTTGCTTCTAAACGGA	-0.0127
TGCTGCAGCTTGACATTGCCGA	-0.579
AAGAGGTACATGGTCATCCAGG	-1.02
TTCCACCTCTTGAACTTGCCGC	-0.546
ATGAGCATCAGGAGCAGTGTGA	-1.27
TTCGGAGAGCTGCATTGTGTTC	-1.86

Biological target: GPRC5C
Assay: as above
Settings: shRNA

Sequence	sensor-assay potency score (higher = more potent)
TCCTTCGGACGGAACTTTGTGC	-0.974
TTCTTGCCGTCTTTCGGCGGTG	-1.04
TTGGTGTCCTGCACAAAGGGGA	-0.48
ATGATGGTGAGCACAAACGTGG	-1.32
TGATGTCGTAAGCTCCTTCGGA	-0.537
TGAGGTTGCAGGAATCTCCAGA	0.399
TCACAGAGGAGCAAGATCCAGG	-0.72
TTCGGACGGAACTTTGTGCATC	-0.913
AAGACCTGAGAGTTCTTGCCGT	0.1
TAGTACAGGGGGTTGAGGCCTT	0.25
TCGTAAGCTCCTTCGGACGGAA	-0.916
ATGGTGAGCACAAACGTGGTGA	-0.43
